# Assay results published in PubChem BioAssay (NCATS).
# Inconclusive results are not listed. Entries that show only a call come without a potency. Calls of active or inactive are those of the source. The call rests on the fitted dose curve; in most records, active means well fitted inhibition curve with a large enough effect; inconclusive means small, poorly fitted or top-dose-only effect; inactive means flat fitted curve, though single readings scatter.
# Molecular target: Calcium and integrin-binding protein 1 (Homo sapiens) (UniProt Q99828)
# Assay: Primary qHTS for Identification of Calcium Integrin Binding Protein 1 (CIB1) Competitor (AID 1508620);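 further: GST tagged CIB1 binding a fluorescein labelled alphaIIb integrin peptide tracer; top concentration of the series differs between compounds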
# Settings: CIB1-GST / FITC-alphaIIb peptide fluorescence polarization; series mostly up to 114 µM
# Summary of the method: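 Fluorescence polarization competition: CIB1-GST (1 uM final) preincubated with compound 15 min at room temperature, then FITC-labeled alphaIIb peptide (100 nM final) added for another 15 min. Polarization read at Ex 480/Em 540.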
# Calcium and integrin-binding protein 1 (Homo sapiens), sequence (Q99828 whole entry, looked up): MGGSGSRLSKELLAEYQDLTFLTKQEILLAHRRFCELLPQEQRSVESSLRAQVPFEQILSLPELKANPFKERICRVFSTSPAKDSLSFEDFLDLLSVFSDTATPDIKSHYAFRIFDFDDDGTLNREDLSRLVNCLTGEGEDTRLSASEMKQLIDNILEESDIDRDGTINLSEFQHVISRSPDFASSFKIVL
row,Compound,Potency
1,O=C(Nc1ccc(Cl)c(Cl)c1)Nc1ccc(-c2ccncc2)s1,inactive
2,Cn1ccc2cc(-c3ccc4ncnc(NCc5cccc(F)c5)c4c3)ccc21,inactive
3,CCc1nnc2sc(-c3ccc(C)c(NC(=O)c4ccc(-c5cccc(Cl)c5)o4)c3)nn12,inactive
4,COc1ccc(C2Cc3ccccc3C(=O)N2Cc2ccccc2)cc1COc1ccc(NC(C)=O)cc1 (centres undefined),inactive
5,Cn1nnnc1Sc1ncnc2scc(-c3cnc(N)nc3)c12,inactive
6,Cc1nc(-c2ccccc2)oc1-c1ccc2ncnc(NCCc3cnc[nH]3)c2c1,inactive
7,CC(=O)Nc1ccccc1NC(=O)c1cnn2c(C)cc(C)nc12,inactive
8,O=C(N[C@H]1CCCc2c1cnn2-c1ccc(F)cc1F)c1ccccn1,inactive
9,Cc1ccc(OCCn2c(CCNC(=O)c3ccc(C#N)cc3)nc3ccccc32)cc1,inactive
10,O=C1Cc2cc(C(=O)c3ccco3)ccc2N1,inactive
11,CN(C)c1cccc(-c2cc(N3CCC(C(N)=O)CC3)ncn2)c1,inactive
12,C[C@@H](N)C(=O)Nc1cccc(-c2nn3c(=O)cc(N4CCNCC4)nc3s2)c1,inactive
13,Cc1cc(C)nc(NC(=S)N2CCN(c3cnc4nccn4c3)CC2)c1,inactive
14,Cc1ccc(-c2ccc(CNc3nc(-c4ccccc4C(C)C)ncc3F)cc2)cn1,inactive
15,Cc1ccc(CNc2ncnc3ccc(-c4ccoc4)cc23)o1,inactive
16,O=S1(=O)Nc2c(ccc3cccnc23)-c2ccccc21,inactive
17,c1ccc(OCc2nnc3n2N=C(c2ccccc2)CS3)cc1,inactive
18,CC1=C(C(=O)Nc2ccc(Cl)cc2)C(c2ccccc2Br)N=C(Nc2nc3ccccc3o2)N1 (centres undefined),inactive
19,O=C1CCCC2=C1C(c1[nH]ncc1Cl)N=C(Nc1nc3cccc(Cl)c3o1)N2 (centres undefined),inactive
20,COc1cc(O)c(C(CC(=O)N2CCC(c3ccccc3)CC2)c2ccc(OC)c(OC)c2)c(OC)c1 (centres undefined),inactive

row,Compound,Potency
1,O=S(=O)(Nc1nccs1)c1ccc(NCc2ccccc2)cc1,inactive
2,NC(=O)c1ccccc1C[C@H](C(=O)O)N1C(=O)c2ccc(C(=O)O)cc2C1=O,inactive
3,Cc1ccc(-c2csc(N3CCC(C(N)=O)CC3)n2)cc1,inactive
4,O=C(O)c1cccc2c1C(=O)N(c1ccccc1)C2,inactive
5,CCOC(=O)C1CCN(C(=O)CNC(=O)Nc2ccccc2Cl)CC1,inactive
6,CC(=O)Nc1sc2c(c1-c1cccc(F)c1)CCNC2,inactive
7,O=C1CCc2cc(S(=O)(=O)Nc3cccc(C(F)(F)F)c3)ccc2N1,inactive
8,O=C(OCC#CCSc1nnc(-c2cccc3ccccc23)o1)C1CCC1,inactive
9,N#Cc1c(-c2cccc(C(F)(F)F)c2)no[n+]1[O-],inactive
10,Cc1ccc(-n2cnc3cc(C(=O)N4CCCCC4)ccc32)cc1,inactive
11,CN1CCN(c2nnc(NC(=O)Nc3ccc(Cl)c(Cl)c3)s2)CC1,inactive
12,COc1cccc(Nc2nc(C#N)nc(NC3CCCC3)n2)c1,inactive
13,Oc1ccc(CCc2ccccc2)c2cccnc12,inactive
14,Cc1cc2c(s1)c1cnn(Cc3cc(C(F)(F)F)cc(Cl)c3F)c(=O)c1n2C,inactive
15,N=c1c2c(ncn1-c1ccccc1)Oc1ccc3ccccc3c1C2c1ccc2c(c1)OCCO2 (centres undefined),inactive
16,COC(=O)c1ccc2nc(NC3=NC(c4[nH]ncc4Cl)C4=C(CCCC4=O)N3)oc2c1 (centres undefined),inactive
17,O=C(c1ccccc1O)N(Cc1ccccc1)Cc1cccs1,inactive
18,O=C1Nc2ccccc2/C1=C/c1cc(Cl)c(O)c(Cl)c1,inactive
19,Cc1cc(-c2nnc3n2CCCCC3)c(C)n1-c1ccc(Br)cc1,inactive
